# Data published in PubChem BioAssay (EPA / NIEHS).
# Where a structure was tested more than once in an assay, its records may differ in their call. Activity calls are given as the source filed them. The calls were made as follows: active = hit-call score of the fitted dose curve at least 0.9, where 1 is the maximum; inactive = score below 0.9.
# Molecular target: Retinoic acid receptor alpha (Homo sapiens) (UniProt P10276)
# Test: ATG_DR5_RAR_CIS: Attagene CIS-FACTORIAL HepG2 Assay for human Retinoic Acid Receptor Alpha (RARE), DR5 submotif (AID 2282934);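 as to AC50: reporter responds to endogenous RAR alpha beta and gamma in HepG2 not RARA alone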
# Conditions: HepG2 Attagene cis-factorial RARE DR5 reporter, mRNA; actives raise or lower the signal
# Procedure: ATG_CIS is a cell-based, multiplexed-readout assay that uses HepG2, a human liver cell line, with measurements taken at 24 hours after chemical dosing in a 24-well plate.ATG_DR5_RAR_CIS is one of 52 assay component(s) measured or calculated from the ATG_CIS assay. It is designed to make measurements of mRNA induction, a form of inducible reporter, as detected with fluorescence intensity signals by Reverse transcription polymerase chain reaction (RT-PCR) and Capillary electrophoresis technology.Data from the assay component ATG_DR5_RAR_CIS was analyzed into 1 assay endpoint. This assay endpoint, ATG_DR5_CIS, was analyzed with bidirectional fitting relative to DMSO as the negative control and baseline of activity. Using a type of inducible reporter, measures of mRNA for gain or loss-of-signal activity can be used to understand the reporter gene at the transcription factor-level as they relate to the gene RARA and RARB and RARG. Furthermore, this assay endpoint can be referred to as a primary readout, because this assay has produced multiple assay endpoints where this one serves a reporter gene function. To generalize the intended target to other relatable targets, this assay endpoint is annotated to the nuclear receptor intended target family, where the subfamily is non-steroidal.
# Human liver HepG2 cells are transiently transfected with multiple reporter transcription units (MRTUs) in 6-well plates using FuGene 6 reagent (Roche; 3 ml FuGene/1 mg DNA). The MRTU constructs are regulated by a cis-regulating element (promoter). […] A major difference between the CIS and TRANS system is that in CIS activities of endogenous TFs are measured, whereas the TRANS assay evaluates changes in activities of exogenous, chimeric NR-Gal4 proteins. […] At the end of 24 hour incubation, total RNA was isolated using TriZol reagent (Invitrogen). The isolated RNA is then reverse-transcribed using oligo(dT) primer and Mo-MLV reverse transcriptase (Invitrogen) with DNAse I (Ambion) treatment for 30 min. The one-tenth of the produced cDNA was amplified by PCR using Taq DNA polymerase (Invitrogen) and two reporter sequence-specific primers. The PCR products were fluorescently labeled by primer extension with 6-arboxyfluorescein (6-FAM) 5'-labeled reporter sequence-specific primer (2 min at 95 C, 20 s at 68 C and 10 min at 72 C) and these products were digested with 5U of HpaI (New England Biolabs) for 2h at 37 C. The fragments were purified using Qiaquick PCR columns (Qiagen), analyzed on an ABI 3130xL genetic analyzer (Applied Biosystems) with peak positions identified by using a set of X-rhodamine (ROX)-labeled MapMarker1000 molecular weight standards (BioVentures). The raw capillary electrophoresis data was processed using Attagraph software (Attagene).
# Chain of Retinoic acid receptor alpha (Homo sapiens) (P10276 whole entry, looked up): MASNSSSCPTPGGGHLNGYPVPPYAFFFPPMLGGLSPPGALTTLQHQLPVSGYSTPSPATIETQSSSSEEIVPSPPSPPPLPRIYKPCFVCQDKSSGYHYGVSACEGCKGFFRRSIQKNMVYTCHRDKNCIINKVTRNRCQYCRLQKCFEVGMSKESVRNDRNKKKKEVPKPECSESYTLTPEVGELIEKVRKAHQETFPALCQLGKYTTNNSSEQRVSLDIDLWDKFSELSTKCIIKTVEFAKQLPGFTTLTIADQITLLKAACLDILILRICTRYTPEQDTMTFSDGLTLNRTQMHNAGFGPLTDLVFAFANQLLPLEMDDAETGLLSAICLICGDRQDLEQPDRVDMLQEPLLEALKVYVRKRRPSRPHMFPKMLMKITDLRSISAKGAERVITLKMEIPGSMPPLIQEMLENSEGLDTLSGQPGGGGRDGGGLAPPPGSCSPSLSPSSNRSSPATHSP
Structure (SMILES),outcome,AC50
O=[N+]([O-])c1ccc(O)c([N+](=O)[O-])c1,inactive,
CC(Br)C(=O)O (stereo not given),inactive,
O=C(OC1CCCCC1)c1ccccc1C(=O)OC1CCCCC1,inactive,
CNC(=O)O/N=C/C(C)(C)S(C)=O (stereo not given),inactive,
COc1ccc(OC)c(C=O)c1,inactive,
c1cc[c]([Hg][c]2ccccc2)cc1,inactive,
Fc1ccc(C2(Cn3cncn3)OC2c2ccccc2Cl)cc1 (stereo not given),inactive,
O=C1C2(Cl)C3(Cl)C4(Cl)C(Cl)(Cl)C5(Cl)C3(Cl)C1(Cl)C5(Cl)C24Cl (stereo not given),inactive,20.9 µM (active)
CCNc1nc(NC(C)(C)C)nc(SC)n1,inactive,
CC(C)(c1ccccc1)c1ccc(O)c(C(C)(C)c2ccccc2)c1,,2.85 µM (active)
BrCCBr,inactive,
CCOC(=O)/C=C(C)/C=C/C[C@@H](C)CCCC(C)C,,33.4 µM (active)
CCOP(=S)(OCC)SCCS(=O)(=O)CC,inactive,
CCSC(C)CC1CC(=O)C(C(CC)=NOC/C=C/Cl)=C(O)C1 (stereo not given),inactive,
CCc1ccccc1C,inactive,
O=CC=O,inactive,
C1CCC(NC2CCCCC2)CC1,inactive,
Cl/C=C/Cl,inactive,
CC(C)(OO)c1ccccc1,,48.2 µM (active)
ClC1(Cl)C2(Cl)C3(Cl)C4(Cl)C(Cl)(Cl)C5(Cl)C3(Cl)C1(Cl)C5(Cl)C24Cl (stereo not given),inactive,

Structure (SMILES),outcome,AC50
O=C(Cl)c1ccc(Cl)cc1,inactive,
COC(=O)Cc1ccccc1,inactive,
CCOC(=O)Nc1cccc(OC(=O)Nc2ccccc2)c1,inactive,
Clc1ccc(COC(Cn2ccnc2)c2ccc(Cl)cc2Cl)cc1 (stereo not given),inactive,
O=C/C=C/c1ccccc1,inactive,
O=P(O)(O)CN(CP(=O)(O)O)CP(=O)(O)O,inactive,
C=C(C)C(=O)[O][Sn]([CH2]CCC)([CH2]CCC)[CH2]CCC,,0.00707 µM (active)
Oc1ccc(-c2ccccc2)cc1,,154 µM (active)
CN(C)N=O,inactive,
CC1(C)Cc2cccc(O)c2O1,inactive,
ClC1=C(Cl)[C@]2(Cl)[C@@H]3[C@@H](Cl)[C@@H](Cl)C[C@@H]3[C@@]1(Cl)C2(Cl)Cl,inactive,
C(=NC1CCCCC1)=NC1CCCCC1,inactive,
Cc1ccc(N)cc1Cl,inactive,
COP(=S)(OC)Oc1c(Cl)cc(C)cc1Cl,inactive,
CCC(C)(C)c1ccc(O)c(C(C)(C)CC)c1,,5.73 µM (active)
COP(=O)(OC)O/C(=C\Cl)c1cc(Cl)c(Cl)cc1Cl,inactive,
CC(C)(c1ccc(OCC2CO2)cc1)c1ccc(OCC2CO2)cc1 (stereo not given),inactive,
CCOP(OCC)OCC,inactive,
O=C(O)Cc1ccccc1,inactive,
